Percent Effect data for eight compounds are collected here from ChEMBL document CHEMBL3988442, “University of Dundee, Small-Polar-MMV Screening Library” (2021).

For some of these results: Entries with a potency or affinity are not part of this list.

Design in all cases: scale not given: direction of the effect not stated beside the values
The target in experiment [1] is Protein translocase subunit SecA (Escherichia coli (strain K12)) (UniProt P10408). Put plainly: Assay to Identify E. coli SecA ATPase Inhibitors. The format is functional. Conditions: 30 µM.
Protein translocase subunit SecA (Escherichia coli (strain K12)), sequence (P10408 whole entry): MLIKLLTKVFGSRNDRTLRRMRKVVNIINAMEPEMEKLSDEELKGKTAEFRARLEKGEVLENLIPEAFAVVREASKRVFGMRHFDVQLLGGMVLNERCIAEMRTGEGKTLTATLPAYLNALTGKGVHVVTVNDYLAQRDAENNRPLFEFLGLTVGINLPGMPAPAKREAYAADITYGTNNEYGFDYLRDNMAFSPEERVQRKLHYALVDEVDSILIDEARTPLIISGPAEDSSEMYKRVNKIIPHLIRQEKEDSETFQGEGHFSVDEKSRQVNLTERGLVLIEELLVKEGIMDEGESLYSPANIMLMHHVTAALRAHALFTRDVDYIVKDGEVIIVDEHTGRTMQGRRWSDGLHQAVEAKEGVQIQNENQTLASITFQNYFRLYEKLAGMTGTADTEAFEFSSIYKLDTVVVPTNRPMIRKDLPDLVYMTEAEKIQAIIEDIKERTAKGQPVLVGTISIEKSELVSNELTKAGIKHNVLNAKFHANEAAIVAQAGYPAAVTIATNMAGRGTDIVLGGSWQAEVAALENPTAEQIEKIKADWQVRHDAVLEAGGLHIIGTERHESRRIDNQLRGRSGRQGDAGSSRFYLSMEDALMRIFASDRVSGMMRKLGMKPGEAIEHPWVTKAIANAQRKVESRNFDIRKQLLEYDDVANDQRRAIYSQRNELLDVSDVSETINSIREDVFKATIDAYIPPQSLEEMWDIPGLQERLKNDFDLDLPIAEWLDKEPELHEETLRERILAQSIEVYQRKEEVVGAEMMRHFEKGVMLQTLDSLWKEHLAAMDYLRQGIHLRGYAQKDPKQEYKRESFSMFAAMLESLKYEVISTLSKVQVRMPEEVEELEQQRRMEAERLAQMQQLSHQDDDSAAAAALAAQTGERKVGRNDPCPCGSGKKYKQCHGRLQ
Experiment [2] has as its target T1, Ubiquitin-activating enzyme e1, putative (Leishmania donovani (strain BPK282A1)) (UniProt E9BSI1).
T1 sequence (whole entry): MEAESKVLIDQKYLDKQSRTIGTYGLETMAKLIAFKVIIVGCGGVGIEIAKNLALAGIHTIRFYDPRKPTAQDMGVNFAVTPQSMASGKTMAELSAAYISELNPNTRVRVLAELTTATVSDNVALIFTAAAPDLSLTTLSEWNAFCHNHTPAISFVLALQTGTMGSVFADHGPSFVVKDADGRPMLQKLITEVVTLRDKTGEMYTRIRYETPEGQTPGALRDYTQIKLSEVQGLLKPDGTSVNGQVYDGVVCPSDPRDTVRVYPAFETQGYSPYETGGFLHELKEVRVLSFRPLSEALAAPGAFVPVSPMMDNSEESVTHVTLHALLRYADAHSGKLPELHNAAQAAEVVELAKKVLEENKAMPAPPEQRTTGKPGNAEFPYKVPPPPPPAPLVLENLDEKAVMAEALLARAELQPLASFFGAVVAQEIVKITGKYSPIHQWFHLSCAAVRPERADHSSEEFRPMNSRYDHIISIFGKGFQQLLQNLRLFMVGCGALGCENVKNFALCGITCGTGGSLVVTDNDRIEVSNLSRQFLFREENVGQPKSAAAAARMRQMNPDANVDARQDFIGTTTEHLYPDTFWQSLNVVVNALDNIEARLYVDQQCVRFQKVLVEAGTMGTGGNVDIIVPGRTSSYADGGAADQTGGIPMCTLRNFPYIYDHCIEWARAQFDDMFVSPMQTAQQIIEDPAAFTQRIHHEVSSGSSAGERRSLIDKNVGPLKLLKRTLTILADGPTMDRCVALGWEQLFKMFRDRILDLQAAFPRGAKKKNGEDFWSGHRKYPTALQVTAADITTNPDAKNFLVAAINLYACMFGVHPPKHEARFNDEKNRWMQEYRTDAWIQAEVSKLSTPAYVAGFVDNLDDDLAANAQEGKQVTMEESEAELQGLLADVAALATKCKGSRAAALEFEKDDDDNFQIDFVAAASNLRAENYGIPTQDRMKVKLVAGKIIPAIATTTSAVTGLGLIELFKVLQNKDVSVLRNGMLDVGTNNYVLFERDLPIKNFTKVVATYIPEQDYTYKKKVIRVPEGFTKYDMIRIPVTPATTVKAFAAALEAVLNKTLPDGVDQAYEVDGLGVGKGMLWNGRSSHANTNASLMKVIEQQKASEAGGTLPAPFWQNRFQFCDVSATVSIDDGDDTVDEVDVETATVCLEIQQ
Put plainly: Leishmania donovani Ubiquitin Activating Enzyme (LdE1). The format is functional. Conditions: 30 µM.

The target in experiment [3] is AMP-activated protein kinase, AMPK (Homo sapiens) (UniProt P54646+O43741+P54619+Q9UGJ0+Q9Y478+Q13131+Q9UGI9). Put plainly: AMP-dependent Kinase enzyme assay. An in vitro enzyme assay that detects ADP turnover that is directly proportional to AMPK activity. This uses naive AMPK that is activated during the assay with MK-8722. The class given is functional. Conditions: 30 µM.

Experiment [4] deals with Sialic acid-binding Ig-like lectin 9 (Homo sapiens) (UniProt Q9Y336). Put plainly: Hs-Siglec9 ALPHAscreen SOP 20170721. Conditions: 10 µM.
Sialic acid-binding Ig-like lectin 9 (Homo sapiens), sequence (Q9Y336 whole entry): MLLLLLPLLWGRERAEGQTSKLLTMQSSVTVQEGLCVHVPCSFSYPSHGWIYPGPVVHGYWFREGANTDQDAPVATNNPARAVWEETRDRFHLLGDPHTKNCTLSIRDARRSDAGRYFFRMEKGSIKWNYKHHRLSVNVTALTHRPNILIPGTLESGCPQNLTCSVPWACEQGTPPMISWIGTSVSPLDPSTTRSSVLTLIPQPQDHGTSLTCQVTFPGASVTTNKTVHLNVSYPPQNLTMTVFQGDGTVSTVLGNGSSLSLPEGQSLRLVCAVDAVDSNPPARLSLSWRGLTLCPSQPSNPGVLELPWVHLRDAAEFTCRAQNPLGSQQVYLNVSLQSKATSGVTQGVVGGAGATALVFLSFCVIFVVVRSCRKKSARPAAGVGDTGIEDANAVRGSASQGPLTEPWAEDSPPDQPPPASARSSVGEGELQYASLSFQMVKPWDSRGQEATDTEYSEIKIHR
The subject of the next experiment is Trypanosoma cruzi. Description: Trypanosoma cruzi phosphomannomutase and mannose-1-phosphate guanylyltransferase assay. The format is functional. Conditions: 10 µM.
In experiment [5] the target is T2, Arginase-2, mitochondrial (Homo sapiens) (UniProt P78540).
T2 sequence (whole entry): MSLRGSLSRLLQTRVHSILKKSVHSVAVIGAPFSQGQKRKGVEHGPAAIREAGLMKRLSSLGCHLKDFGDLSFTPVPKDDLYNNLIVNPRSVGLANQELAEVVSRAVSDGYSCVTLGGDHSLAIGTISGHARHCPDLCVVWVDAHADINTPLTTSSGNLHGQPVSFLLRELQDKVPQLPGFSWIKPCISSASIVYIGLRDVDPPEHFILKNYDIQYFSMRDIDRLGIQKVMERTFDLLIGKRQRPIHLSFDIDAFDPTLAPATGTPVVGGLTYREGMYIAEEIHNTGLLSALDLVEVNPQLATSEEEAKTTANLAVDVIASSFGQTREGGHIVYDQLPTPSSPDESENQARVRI
Description: in vitro enzyme assay to detect the production of urea directly proportional to the activity of Arginase II. Note: in the data most compounds retested in dose-response had high values. The format is functional. Conditions: 33.3 µM.

Experiment [6] addresses T3, Proteasome subunit beta (Trypanosoma cruzi) (UniProt O96673).
T3 sequence (whole entry): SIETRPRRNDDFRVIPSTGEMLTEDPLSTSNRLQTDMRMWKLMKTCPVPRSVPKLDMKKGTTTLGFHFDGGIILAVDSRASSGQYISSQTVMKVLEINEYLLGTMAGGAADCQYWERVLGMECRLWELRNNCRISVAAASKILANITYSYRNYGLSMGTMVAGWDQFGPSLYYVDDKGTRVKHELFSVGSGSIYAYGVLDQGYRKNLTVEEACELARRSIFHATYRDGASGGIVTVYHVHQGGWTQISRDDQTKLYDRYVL
Description: Trypanosoma cruzi proteasome chymotrypsin-like activity (TcProtChymo) assay. Note: in the data most compounds retested in dose-response had high values. Conditions: 9.37 µM. The class given is functional.

Another experiment is filed under the species Homo sapiens. Description: To identify inhibition of the IFN signalling (Jak-Stat) pathway via expression of an eGFP reporter gene under the control of an IFN-stimulated response element (ISRE) containing MxA promoter. The class given is functional. Conditions: 30 µM. (In general: In a reporter assay the amount or activity of a reporter protein is the signal.)

Experiment [7] concerns the target T4, Tyrosyl-tRNA synthetase, putative (Trypanosoma cruzi (strain CL Brener)) (UniProt Q4DSP6).
T4 sequence (whole entry): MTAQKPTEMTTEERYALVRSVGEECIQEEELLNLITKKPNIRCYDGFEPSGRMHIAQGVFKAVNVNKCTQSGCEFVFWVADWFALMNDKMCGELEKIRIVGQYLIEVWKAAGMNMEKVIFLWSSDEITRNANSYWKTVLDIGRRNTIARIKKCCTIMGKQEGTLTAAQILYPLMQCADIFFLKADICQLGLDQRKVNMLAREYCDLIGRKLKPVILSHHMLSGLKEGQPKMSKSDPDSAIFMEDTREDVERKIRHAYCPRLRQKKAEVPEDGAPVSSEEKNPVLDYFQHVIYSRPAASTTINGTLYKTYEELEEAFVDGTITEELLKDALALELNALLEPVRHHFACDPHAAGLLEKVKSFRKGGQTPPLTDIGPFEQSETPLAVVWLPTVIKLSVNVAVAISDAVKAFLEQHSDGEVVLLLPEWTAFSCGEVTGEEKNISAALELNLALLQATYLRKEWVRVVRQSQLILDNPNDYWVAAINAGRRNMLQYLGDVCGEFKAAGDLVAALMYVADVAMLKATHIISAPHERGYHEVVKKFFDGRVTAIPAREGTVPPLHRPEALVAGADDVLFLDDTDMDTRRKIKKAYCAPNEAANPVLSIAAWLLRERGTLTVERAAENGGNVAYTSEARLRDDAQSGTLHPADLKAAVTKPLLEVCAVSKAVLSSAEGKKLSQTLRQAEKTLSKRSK
Description: Trypanosoma cruzi tyrosyl tRNA synthetase (TcYRS) _High Tyrosine SOP. Note: in the data most compounds retested in dose-response had high values. The format is functional. Conditions: 30 µM.

Experiment [8] concerns the target T4, Tyrosyl-tRNA synthetase, putative (Trypanosoma cruzi (strain CL Brener)). Description: Trypanosoma cruzi tyrosyl tRNA synthetase (TcYRS) SOP. The format is functional. Conditions: 30 µM.
For experiment [9], the target named is Chromo domain-containing protein 1 (Saccharomyces cerevisiae (strain ATCC 204508 / S288c) (Baker's yeast)) (UniProt P32657). Description: ScCHD-1 Enzyme Inhibition Assay. Note: in the data most compounds retested in dose-response had high values. The format is functional. Conditions: 30 µM.
Chromo domain-containing protein 1 (Saccharomyces cerevisiae (strain ATCC 204508 / S288c) (Baker's yeast)), sequence (P32657 whole entry, the tested form may be a part): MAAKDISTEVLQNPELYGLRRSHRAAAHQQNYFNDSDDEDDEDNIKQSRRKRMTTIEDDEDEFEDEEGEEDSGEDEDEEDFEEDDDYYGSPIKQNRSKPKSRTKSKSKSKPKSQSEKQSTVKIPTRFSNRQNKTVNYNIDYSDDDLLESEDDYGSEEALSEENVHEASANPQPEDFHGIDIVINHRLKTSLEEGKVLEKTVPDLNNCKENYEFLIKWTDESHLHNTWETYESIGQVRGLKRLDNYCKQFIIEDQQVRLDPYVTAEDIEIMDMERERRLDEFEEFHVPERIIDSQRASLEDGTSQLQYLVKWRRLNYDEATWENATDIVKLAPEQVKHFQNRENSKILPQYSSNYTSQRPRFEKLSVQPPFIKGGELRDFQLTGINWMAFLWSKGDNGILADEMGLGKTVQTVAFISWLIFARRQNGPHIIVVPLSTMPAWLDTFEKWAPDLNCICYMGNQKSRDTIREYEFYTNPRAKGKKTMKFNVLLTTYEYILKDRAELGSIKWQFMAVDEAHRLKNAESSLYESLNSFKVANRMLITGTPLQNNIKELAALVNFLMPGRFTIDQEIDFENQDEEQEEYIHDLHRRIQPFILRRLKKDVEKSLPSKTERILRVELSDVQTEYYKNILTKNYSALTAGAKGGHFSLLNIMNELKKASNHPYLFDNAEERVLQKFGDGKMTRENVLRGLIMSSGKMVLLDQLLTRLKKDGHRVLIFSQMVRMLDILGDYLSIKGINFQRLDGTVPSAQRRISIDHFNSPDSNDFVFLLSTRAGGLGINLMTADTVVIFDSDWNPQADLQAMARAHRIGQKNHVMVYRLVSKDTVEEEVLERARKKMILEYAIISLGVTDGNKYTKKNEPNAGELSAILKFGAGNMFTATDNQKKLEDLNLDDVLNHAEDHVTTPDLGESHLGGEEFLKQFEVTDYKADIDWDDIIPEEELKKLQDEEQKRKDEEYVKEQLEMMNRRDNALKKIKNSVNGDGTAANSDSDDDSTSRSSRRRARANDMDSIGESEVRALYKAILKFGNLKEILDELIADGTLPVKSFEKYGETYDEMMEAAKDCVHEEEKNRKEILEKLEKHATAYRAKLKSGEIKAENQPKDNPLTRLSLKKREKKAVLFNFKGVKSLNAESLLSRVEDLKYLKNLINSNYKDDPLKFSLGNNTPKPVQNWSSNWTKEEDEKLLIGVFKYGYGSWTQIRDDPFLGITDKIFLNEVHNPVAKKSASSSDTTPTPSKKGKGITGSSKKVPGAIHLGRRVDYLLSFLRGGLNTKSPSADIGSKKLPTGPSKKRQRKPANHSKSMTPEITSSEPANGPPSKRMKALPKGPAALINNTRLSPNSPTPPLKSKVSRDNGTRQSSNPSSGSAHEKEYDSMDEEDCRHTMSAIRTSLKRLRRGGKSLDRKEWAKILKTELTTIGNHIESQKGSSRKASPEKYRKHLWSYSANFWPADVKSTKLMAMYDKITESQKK

As to `O=C(Cn1cnc(-c2ccccc2)cc1=O)Nc1ccncc1`, the Percent Effect was -2.42% in [1]; 20.8% in experiment [2]; -3.34% in experiment [3]; -1.53% in experiment [4]; 2.07% with Trypanosoma cruzi; 1.94% in [5]. Further, the Percent Effect in experiment [6] was 16.9%; in the experiment filed under Homo sapiens, 26.1%; in experiment [7] it was 6.35%; in experiment [8], 16.7%; in [9], -9.23%.
In the case of `CCN(CC1CCOC1)C(=O)c1ccccc1NS(=O)(=O)CC` (stereo not drawn), the Percent Effect in experiment [1] is -5.12%; in [2], 7.89%; in experiment [3], -0.433%; in [4], -1.92%; in the experiment with Trypanosoma cruzi, 1.03%; in experiment [5], -1.08%. Also, the Percent Effect is 6.34% in experiment [6]; -2.41% in the experiment listed under Homo sapiens; 7.39% in experiment [7]; 18.5% in experiment [8]; -4.83% in [9].
For `CN(C)c1cncc(C2CCN(CCO)CC2)n1`, the Percent Effect was -3.32% in experiment [1]; 12.2% in [2]; 5.42% in experiment [3]; -1.62% in experiment [4]; -2.96% in the experiment with Trypanosoma cruzi; -3.94% in [5]. Moreover, the Percent Effect in [6] is 8.74%; in the experiment listed under Homo sapiens it was 8.75%; in experiment [7], 7.53%; in experiment [8] it was 16.9%; in [9] it was -15.7%.
Regarding `Cc1n[nH]cc1C(=O)N1CCCC(n2nnc3cc(F)ccc32)C1` (stereo not drawn), the Percent Effect in experiment [1] is -5.29%; in experiment [2], 5.33%; in experiment [3] it was 7.57%; in experiment [4], -0.922%; in the experiment on Trypanosoma cruzi, 6.5%; in experiment [5], -3.5%. The Percent Effect was 11.7% in experiment [6]; 5.51% in the experiment filed under Homo sapiens; 5.32% in experiment [7]; 11.5% in experiment [8]; -7.34% in experiment [9].
As for `O=C(NCCn1ccnc1)c1cccc(F)c1`, the Percent Effect is -1.92% in experiment [1]; 18.4% in [2]; -6.48% in experiment [3]; -8.53% in [4]; -4.39% in the experiment on Trypanosoma cruzi; 0.36% in [5]. The Percent Effect is 9.56% in [6]; -11.5% in the experiment listed under Homo sapiens; 5.42% in [7]; 13.6% in experiment [8]; -6.88% in [9].
Take `Cc1ccc(N2CCCN(C(=O)c3cc(Cl)c[nH]3)CC2)nn1`: the Percent Effect was -3.96% in experiment [1]; -5.48% in experiment [2]; 4.73% in experiment [3]; 4.6% in [4]; -3.17% in the experiment on Trypanosoma cruzi; 3.59% in experiment [5]. The Percent Effect is 9.33% in experiment [6]; 2.32% in the experiment filed under Homo sapiens; 12.5% in experiment [7]; 23.5% in [8]; -1.25% in experiment [9].
Regarding `c1ccc(CN2CCN(Cc3cscn3)CC2)cc1`, the Percent Effect in [1] is -3.29%; in [2], 15.6%; in experiment [3], 2.52%; in [4], 7.55%; in the experiment with Trypanosoma cruzi, 0.49%; in experiment [5], 3.58%. The Percent Effect in experiment [6] was 7.2%; in the experiment listed under Homo sapiens, 7.07%; in [7] it was 8.57%; in experiment [8] it was 18.8%; in [9] it was -19.7%.
As for `O=C(Cc1ccc2c(c1)OCCO2)N1CCCC(n2cccn2)C1` (stereo not drawn), the Percent Effect in experiment [1] is 2.92%; in experiment [2] it was 2.6%; in [3], 13.7%; in experiment [4], -3.29%; with Trypanosoma cruzi it was 1.08%; in experiment [5] it was 2.74%. Besides, the Percent Effect in [6] is 3.15%; in the experiment filed under Homo sapiens, 22.6%; in [7], -7.62%; in experiment [8], -2.35%; in experiment [9] it was -15%.
